Drawing on PubChem BioAssay AID2537 (National Center for Advancing Translational Sciences (NCATS), 2010), this text covers Potency for twelve compounds.

Molecules are shown by their SMILES. Inconclusive results are not listed. Entries that show only a call come without a potency. Activity calls are given as the source filed them. Calls follow the shape of the dose curve; as a rule, active = well fitted inhibition curve with a large enough effect; inconclusive = small, poorly fitted or top-dose-only effect; inactive = no such curve, though single readings can be large or run the other way.

Chain of Polyunsaturated fatty acid lipoxygenase ALOX15B (Homo sapiens) (O15296 whole entry, looked up): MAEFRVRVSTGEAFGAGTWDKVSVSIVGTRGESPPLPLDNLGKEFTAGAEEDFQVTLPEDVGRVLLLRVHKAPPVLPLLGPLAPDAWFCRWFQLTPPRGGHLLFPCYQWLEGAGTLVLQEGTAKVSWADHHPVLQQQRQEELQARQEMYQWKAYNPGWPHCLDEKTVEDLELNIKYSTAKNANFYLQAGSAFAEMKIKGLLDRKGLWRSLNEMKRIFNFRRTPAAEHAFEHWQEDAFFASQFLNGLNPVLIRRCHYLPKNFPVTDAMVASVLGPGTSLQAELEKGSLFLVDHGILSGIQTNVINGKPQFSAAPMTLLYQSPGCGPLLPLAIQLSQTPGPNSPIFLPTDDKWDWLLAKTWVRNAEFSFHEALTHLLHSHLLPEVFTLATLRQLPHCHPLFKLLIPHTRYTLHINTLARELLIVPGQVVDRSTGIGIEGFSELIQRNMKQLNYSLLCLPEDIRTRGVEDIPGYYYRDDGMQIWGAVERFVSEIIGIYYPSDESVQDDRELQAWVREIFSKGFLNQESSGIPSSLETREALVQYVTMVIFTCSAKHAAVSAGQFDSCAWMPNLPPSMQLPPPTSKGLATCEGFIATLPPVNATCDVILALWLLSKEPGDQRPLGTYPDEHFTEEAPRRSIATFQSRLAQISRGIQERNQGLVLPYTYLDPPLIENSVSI

In this test the target is Polyunsaturated fatty acid lipoxygenase ALOX15B (Homo sapiens) (UniProt O15296). The experiment in a line: Confirmation qHTS Assay for Inhibitors of 15-hLO-2 (15-human lipoxygenase 2). The note with it: purified 15hLO-2, xylenol orange hydroperoxide absorbance; series mostly up to 57.1 µM. The method, then:
Human lipoxygenase 15hLO-2 is a member of the closely related lipoxygenase family of enzymes which catalyze the site-specific oxidation of arachidonic acid to various hormone precursor molecules and as such is a candidate for drug development in a variety of disease areas, such as cancer and inflammation. Inhibition of 15hLO-2 activity was screened by utilizing arachidonic acid as a substrate. The extent of hydroperoxide product formation was measured by a secondary chromogenic reaction in which xylenol orange (XO, Sigma-Aldrich, cat. number 39,818-7) reacts with the ferric ions produced from the reaction between the hydroperoxide and ferrous ions. The Fe(III)-XO complex is characterized with red-shifted absorbance at 560 nm. A purified preparation of human 15hLO-2 was supplied by Professor Ted Holman, University of California, Santa Cruz. NIH Molecular Libraries Screening Centers Network [MLSCN] NIH Chemical Genomics Center [NCGC] MLSCN Grant: MH081283-01A1 PI Name: Holman, T.R., University of California, Santa Cruz
Assay Protocol: Buffer: 25 mM Hepes pH 7.5, 0.01% Triton X-100. Reagents/Controls: Buffer in columns 3 and 4 as negative control (no enzyme). Substrate solution: 45 uM arachidonic acid (Sigma-Aldrich, St. Louis, MO) final concentration dispensed throughout the plate. Enzyme: 50 nM 15hLO-2 final concentration in columns 1, 2, 5-48. Column 1 is neutral (100% activity). Column 2 contained pin-transferred titration of NDGA (nordihidroguaiaretic acid, Sigma-Aldrich, N 5023, top concentration 10 mM in DMSO, then 1:2 dilution in duplicate). (Dilution factor: 23 nL into 4 uL.) Chromogenic detection reagent (divalent iron/xylenol orange, Fe-XO): 200 uM xylenol orange plus 300 uM ferrous ammonium sulfate prepared freshly in 50 mM sulfuric acid. Assay Steps: Three uL of enzyme were dispensed to 1536-well Greiner black clear bottom plates. Compounds and controls (23 nL) were transferred via Kalypsys PinTool. The plates were incubated for 15 min at room temperature, and then 1 uL of substrate solution was added to start the reaction. After room temperature incubation for 90 minutes, 4 uL of Fe-XO solution was added to each well followed by a short spin (1000 rpm, 15 sec) and the plates were then incubated for 30 min. The absorbance at 405 and 573 nm were measured using ViewLux (Perkin-Elmer) High-throughput CCD imager and absorbance protocol settings. The 573-to-405 absorbance ratio was used to compute reaction progress.
For the compound `CCC(=O)N(Cc1cc(=O)[nH]c2ccccc12)C1CCCCC1`, the Potency result is “inactive”.

For the compound `O=C(C1=C(O)C(=O)N(Cc2ccco2)C1c1cccnc1)c1cc2ccccc2o1` (configuration not stated), the Potency entry is “inactive”.

As for `CCOC(=O)c1ccc(N2CSC3=C(C#N)C(c4ccc(OC)cc4OC)CC(=O)N3C2)cc1` (configuration not stated), the Potency result was “inactive”.

Take `O=C(Nc1nnc(-c2ccccc2)o1)c1ccc(Cl)cc1`: the Potency result is “inactive”.

As for `Oc1ccc(CNc2ccccc2)c2cccnc12`, the Potency entry is “inactive”.

For `Cc1c(N/C=C/C(=O)c2cccs2)c(=O)n(-c2ccccc2)n1C`, the Potency result was “inactive”.

For the compound `O=C1C2C3CCCC3=C3CCCC3C2C(=O)N1c1cccc(Cl)c1` (configuration not stated), the Potency result was “inactive”.

As for `Cc1cccc(CNc2ncnc3ccc(-c4ccc5c(c4)OCO5)cc23)c1`, the Potency result is “inactive”.

Turning to `CC(=O)[C@@H]1[C@@H]2C(=O)N(Cc3ccccc3)C(=O)[C@@H]2C2c3ccccc3C=CN21` (some centres not stated), the Potency entry was “inactive”.

Take `CCCC(=O)NC(c1ccco1)c1cc(Cl)c2cccnc2c1O` (configuration not stated): the Potency result is “inactive”.

Consider `Cc1cc(/C=N/NC(=O)Cn2c3ccccc3c(=O)c3ccccc32)c(C)n1-c1ccccc1`, for which the Potency was 7.08 µM (active).

On to `O=C(Nc1nnc(-c2ccco2)s1)C1CCCCC1`, for which the Potency is 1 µM (active).
